Compound activity: PubChem, Johns Hopkins Ion Channel Center
Compounds with a hit are over-represented: about 1.6% of the library has one in this group of screens.
KCNQ2 inh: rat KCNQ2 potassium channel inhibitors, primary screen, cell-based, CHO-K1, FluxOR thallium flux, B-score; Potassium voltage-gated channel subfamily KQT member 2 (Rattus norvegicus), O88943; 20 min; stronger effect = lower value; B-score at 10 µM; 310,000 tested, 1.1% active; AID 2156, 2009;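 active means fluorescence ratio B-score at most minus 3 library SDs, with starting brightness B-score within 2 library SDs, cut at about -5.5 in these data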
Target sequence (O88943 whole entry, looked up): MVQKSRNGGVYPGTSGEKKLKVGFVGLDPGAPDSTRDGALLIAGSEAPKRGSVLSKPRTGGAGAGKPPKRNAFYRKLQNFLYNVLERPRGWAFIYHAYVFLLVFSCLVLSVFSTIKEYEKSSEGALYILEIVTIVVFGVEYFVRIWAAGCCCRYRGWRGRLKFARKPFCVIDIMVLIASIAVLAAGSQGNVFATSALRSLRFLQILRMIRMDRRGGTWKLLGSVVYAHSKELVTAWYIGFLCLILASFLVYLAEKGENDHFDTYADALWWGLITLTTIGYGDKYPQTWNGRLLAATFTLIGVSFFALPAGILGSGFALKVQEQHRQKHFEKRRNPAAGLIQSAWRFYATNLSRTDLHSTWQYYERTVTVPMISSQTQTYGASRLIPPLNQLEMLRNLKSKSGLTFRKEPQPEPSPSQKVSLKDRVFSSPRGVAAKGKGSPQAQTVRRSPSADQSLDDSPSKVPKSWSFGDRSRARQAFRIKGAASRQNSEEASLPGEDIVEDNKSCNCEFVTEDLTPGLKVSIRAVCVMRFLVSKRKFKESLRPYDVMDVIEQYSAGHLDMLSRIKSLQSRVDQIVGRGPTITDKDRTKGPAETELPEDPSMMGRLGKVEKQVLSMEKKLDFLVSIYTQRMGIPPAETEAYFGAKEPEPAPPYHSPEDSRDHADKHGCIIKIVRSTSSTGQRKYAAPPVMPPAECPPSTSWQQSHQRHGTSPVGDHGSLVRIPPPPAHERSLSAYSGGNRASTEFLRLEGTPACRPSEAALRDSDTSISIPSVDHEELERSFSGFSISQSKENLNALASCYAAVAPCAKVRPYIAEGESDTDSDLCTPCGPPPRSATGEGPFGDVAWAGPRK
KCNQ2 pot: potentiators of rat KCNQ2 potassium channel. CHO-K1 KCNQ2, FluxOR thallium flux fluorescence; stronger effect = higher value. Potassium voltage-gated channel subfamily KQT member 2 (Rattus norvegicus), O88943. B-score at 10 µM. AID 2239, 2010. 310,000 tested, 0.54% active;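 active means fluorescence ratio B-score at least 3 SD of library B-scores, with initial fluorescence B-score within 3 of them, cut at about 5.3 in these data; same plate scores as AID 2156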;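 further: B-score of peak minus minimum over baseline fluorescence ratio after K+ and Tl+ stimulus; positive B-score means potentiation of KCNQ2 with more thallium influx and brighter signal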
Kir21 conf inh: mouse Kir2.1 channel blockers, retest, confirmation, cell-based, FluxOR thallium flux, duplicate. Kir2.1-expressing cells, FluxOR thallium flux fluorescence; stronger effect = lower value. shares compounds with KCNQ2 pot. AID 2032, 2009. 2,300 tested, 41% active. Tl flux remaining, % of negative control (stronger effect = lower value), % at 10 µM;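 active means Primary-screen hit whose thallium flux fell at least 3 control SD below untreated wells in both duplicates, with normal baseline fluorescence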;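 further: 0% = blank wells without stimulus and 100% = stimulated no-compound controls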
HEK293 ctr: counter-screen for Kir2.1 inhibitors: effect in parental HEK293 cells; FluxOR signal as % of negative control (100 = no effect), % at 10 µM; 2,300 tested, 19% active; FluxOR thallium flux fluorescence; 0% = unstimulated blank wells; shares compounds with KCNQ2 pot; AID 2105;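 active means dye signal at least 3 control SD above or below untreated wells in both duplicates, raw fluorescence within 3, either direction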;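 further: percent is based on the flux ratio of peak minus minimum fluorescence over baseline F0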
CHO-K1 Tl ctr: nonspecific thallium flux increase in parental CHO-K1, confirmation, counter-screen for KCNQ2 potentiator project, cell-based, FluxOR thallium flux, duplicate | shares compounds with KCNQ2 pot | parental CHO-K1 cells, FluxOR thallium flux fluorescence; zero = vehicle mean+3SD, 100% = vehicle-minus-blank window | activity increase over 3SD of controls, % at 10 µM | 1,200 tested, 43% active;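 active means signal rise of at least 3 SD above the untreated control mean, in both duplicate wells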;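 further: counter screen of KCNQ2 potentiator hits so any rise reflects channel-independent effects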
KCNQ1 pot spec: human KCNQ1 channel potentiation off-target, confirmation, selectivity assay for KCNQ2 potentiator project, cell-based, CHO, FluxOR thallium flux. activation over 3SD threshold, % at 10 µM. CHO KCNQ1 stable, FluxOR thallium flux fluorescence; beyond 3SD, as % of vehicle-control signal. shares compounds with KCNQ2 pot. 1,200 tested, 28% active;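 active means fluorescence ratio rise of at least 3 SD of vehicle wells above their mean, in both replicate wells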;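 further: 0% = vehicle mean plus 3 SD and 100% = vehicle minus unstimulated blank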
KCNQ2 pot confirm: rat KCNQ2 channel potentiators, confirmation, cell-based, CHO, FluxOR thallium flux, duplicate; potentiation, less the hit threshold, % at 10 µM; shares compounds with KCNQ2 pot; AID 2287, 2010; CHO-KCNQ2 cells, FluxOR thallium flux fluorescence; 1,200 tested, 68% active;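 active means fluorescence ratio rising 3 SD or more over the vehicle control mean in both replicates, plus primary screen hit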;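 further: peak minus minimum thallium fluorescence divided by baseline after K/Tl stimulus; 0% = vehicle mean plus 3 SD and 100% = vehicle minus unstimulated blank difference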
Kir2-1 sel: mouse Kir2.1 channel activation off-target, confirmation, selectivity assay for KCNQ2 potentiator project, cell-based, HEK293, FluxOR thallium flux. AID 2345, 2010. activity over 3SD threshold, % at 10 µM. 1,200 tested, 2% active. HEK293 Kir2.1, FluxOR thallium flux fluorescence. shares compounds with KCNQ2 pot;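 active means fluorescence ratio rise of at least 3 SD above the vehicle-control mean, seen in both replicates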;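 further: 0% = vehicle mean plus 3 SD and 100% = vehicle minus no-stimulus blank window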
KCNQ2 W236L pot: potentiators of retigabine-insensitive KCNQ2 W236L, mechanism study for KCNQ2 potentiator project, cell-based, rat KCNQ2 W236L, CHO, automated patch clamp. automated patch clamp current. 940 tested, 10% active. current increase over 3SD of negative controls (%), stronger effect = higher value, % at 25 µM. shares compounds with KCNQ2 pot;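 active means current increase at least 3 SD of the untreated controls above them in both duplicate recordings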
An asterisk follows results filed as active.

For COc1ccc(CN2CCN(C3CCC3)CC2CCO)c(F)c1 (stereo not drawn) the results were KCNQ2 inh inactive, KCNQ2 pot 13.1*, Kir21 conf inh inactive, HEK293 ctr inactive, CHO-K1 Tl ctr -13.0, KCNQ1 pot spec -18.0, KCNQ2 pot confirm -7.9 and Kir2-1 sel -27.0.
Screening OC(CNCc1ccco1)Cn1c2ccccc2c2ccccc21 (stereo not drawn) returned KCNQ2 inh inactive, Kir21 conf inh 72.5%* and HEK293 ctr inactive.
For CC(C)N(Cc1ccccc1)S(=O)(=O)c1ccc2c(c1)NC(=O)CO2 the results were KCNQ2 inh inactive and KCNQ2 pot 0.88.
`O=C(C1CC(=O)N(c2ccc(Cl)cc2)C1)N1CCOCC1` (stereo not drawn) gave KCNQ2 inh inactive.
For CCc1cc2c(=O)n(CCC(C)C)c(=S)[nH]c2s1 the results were KCNQ2 inh inactive, KCNQ2 pot 17.1*, Kir21 conf inh inactive, HEK293 ctr 371.0%*, CHO-K1 Tl ctr 14.1*, KCNQ1 pot spec -4.7, KCNQ2 pot confirm 57.3*, Kir2-1 sel -4.7 and KCNQ2 W236L pot inactive.
For COc1cc(NS(=O)(=O)c2ccc(Nc3nc(-c4ccccc4)cs3)cc2)nc(OC)n1 the results were KCNQ2 inh inactive, KCNQ2 pot 1.82, Kir21 conf inh inactive and HEK293 ctr inactive.
Screening Cc1ccc(C(=O)CSc2nc(C(C)C)nc3ccccc23)cc1 returned KCNQ2 inh inactive and KCNQ2 pot 3.89.
For COc1cccc(N2CC(NS(=O)(=O)c3cccnc3)CC2=O)c1 (stereo not drawn) the results were KCNQ2 inh inactive and KCNQ2 pot 0.9.
`CN1CCCC(OC(=O)c2ccc(C(C)(C)C)cc2)C1` (stereo not drawn) gave KCNQ2 inh inactive.
Screening COc1ccc(Nc2c3c(nc4ccccc24)CCCC3)cc1OC returned KCNQ2 inh inactive and KCNQ2 pot 1.39.
Screening O=[N+]([O-])c1ccc(Nc2ccc(Cl)cc2)nc1 returned KCNQ2 inh inactive, KCNQ2 pot 13.6*, Kir21 conf inh inactive, HEK293 ctr inactive, CHO-K1 Tl ctr -0.8, KCNQ1 pot spec -21.2, KCNQ2 pot confirm 18.5*, Kir2-1 sel -23.1 and KCNQ2 W236L pot inactive.
`O=C(Nc1ccc(S(=O)(=O)N2CCCC2)cc1)C1CC(=O)N(c2ccc(F)cc2)C1` (stereo not drawn) gave KCNQ2 inh inactive.
`CC(=O)C(Sc1nc(N2CCOCC2)nc(N2CCOCC2)n1)C(=O)Nc1ccccc1` (stereo not drawn) gave KCNQ2 inh inactive, KCNQ2 pot 6.05*, Kir21 conf inh inactive, HEK293 ctr inactive, CHO-K1 Tl ctr 10.3*, KCNQ1 pot spec -4.1, KCNQ2 pot confirm 12.2*, Kir2-1 sel -26.6 and KCNQ2 W236L pot inactive.
`CCN(CC)c1ccc(Nc2nc(N3CCOCC3)c3ccccc3n2)cc1` gave KCNQ2 inh inactive.
COc1ccc(OC)c(NC(=O)C2CC2c2ccccc2)c1 (stereo not drawn) was read as KCNQ2 inh inactive, KCNQ2 pot 18.6*, Kir21 conf inh inactive, HEK293 ctr 72.0%*, CHO-K1 Tl ctr -5.4, KCNQ1 pot spec 8.9*, KCNQ2 pot confirm 58.8*, Kir2-1 sel -37.8 and KCNQ2 W236L pot inactive.
